# Data reported in PubChem BioAssay AID488969 (Vanderbilt High Throughput Screening Facility, 2010).
# The full ranking holds about 110,000 compounds; the median of “z-score” is about -0.1, and the highest 2% start at about 2. Only a selection was taken, and the highest values are over-represented in it overall. The source made the active and inactive calls.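 The calls were made as follows: active = z-score in the third read window above 3 or below -3; inactive = the rest.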
# Molecular target: Metabotropic glutamate receptor 8 (Rattus norvegicus) (UniProt P70579)
# Sequence (P70579 whole entry, looked up): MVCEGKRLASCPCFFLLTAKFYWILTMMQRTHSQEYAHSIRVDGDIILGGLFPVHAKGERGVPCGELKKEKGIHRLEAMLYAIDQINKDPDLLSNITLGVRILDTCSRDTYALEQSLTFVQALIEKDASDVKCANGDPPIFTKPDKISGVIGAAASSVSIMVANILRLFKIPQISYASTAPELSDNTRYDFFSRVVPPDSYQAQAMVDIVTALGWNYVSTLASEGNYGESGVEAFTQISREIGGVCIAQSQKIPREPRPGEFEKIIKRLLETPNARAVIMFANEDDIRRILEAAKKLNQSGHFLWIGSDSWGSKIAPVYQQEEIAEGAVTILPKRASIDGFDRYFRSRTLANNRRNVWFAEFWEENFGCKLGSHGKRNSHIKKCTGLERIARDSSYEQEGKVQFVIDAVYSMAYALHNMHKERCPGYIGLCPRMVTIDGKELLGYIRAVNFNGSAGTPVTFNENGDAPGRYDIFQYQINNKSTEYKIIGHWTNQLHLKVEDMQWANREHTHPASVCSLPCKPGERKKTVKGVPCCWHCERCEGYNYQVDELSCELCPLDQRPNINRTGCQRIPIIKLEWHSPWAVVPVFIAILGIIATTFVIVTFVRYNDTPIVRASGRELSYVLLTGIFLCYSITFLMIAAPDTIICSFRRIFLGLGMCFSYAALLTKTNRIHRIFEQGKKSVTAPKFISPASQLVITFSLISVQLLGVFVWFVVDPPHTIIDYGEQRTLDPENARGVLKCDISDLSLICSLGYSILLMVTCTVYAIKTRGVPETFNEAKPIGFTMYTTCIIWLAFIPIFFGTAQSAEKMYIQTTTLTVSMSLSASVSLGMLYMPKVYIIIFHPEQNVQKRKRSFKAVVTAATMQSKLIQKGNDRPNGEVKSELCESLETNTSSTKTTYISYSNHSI
# Assay: mGluR8 Gi/Go-coupled signaling modulation – cell-based, rat, thallium flux, HTS, primary screen (AID 488969)
# Conditions: HEK293 rat mGluR8, GIRK (G protein-gated inwardly rectifying potassium channel) thallium flux, FluoZin2; at 10 µM; stronger effect = higher value; submaximal glutamate (EC20) added with thallium
row,Compound,z-score
1,CCCN1C2CCCC1CC(NC(=O)Nc1ccc(C(C)C)cc1)C2 (stereo unspecified),0.407
2,Cc1nc2ccccc2cc1C(=O)O,0.0939
3,O=C(Nc1cccc(F)c1)C1CCN(C(=O)c2ccccc2Cl)CC1,-0.486
4,CCN(CC)c1ccc(NS(=O)(=O)c2ccc3c(c2)oc(=O)n3C)c(C)c1,0.308
5,Cc1ccc(-n2c(=S)[nH]c3c(oc4ccccc43)c2=O)cc1,0.618
6,C/C(=N\NC(=O)c1ccncc1)C12CC3CC(CC(C3)C1)C2,-0.319
7,COC(=O)c1ccc(Cl)c(NC(=O)CN(c2ccc(OC)c(OC)c2)S(C)(=O)=O)c1,2.1
8,COc1ccc(NC(=O)c2ccco2)cc1NC(=O)c1ccc(C)cc1,-0.304
9,CC(C)CC(C(=O)Nc1oc(-c2ccccc2)c(-c2ccccc2)c1C#N)N1C(=O)c2ccccc2C1=O (stereo unspecified),-0.151
10,CC(=O)Nc1cccc(Oc2cc(C#N)c(C#N)cc2N2CCCCCC2)c1,2.07
11,COC(=O)N/N=C/c1ccc(OCCSc2ccc(Cl)cc2)c(OC)c1,0.427
12,C/C(=N\NC(=O)c1ccccc1)c1ccc2c(c1)OCO2,-0.195
13,Cc1cc(/C=C2\SC(=S)NC2=O)c(C)n1C,-0.121
14,COC(=O)c1c(N)c(C#N)c(C)n1-c1ccccc1,-0.272
15,CC1CCCCC1NC(=S)Nc1ccc(SC(F)F)cc1 (stereo unspecified),5.08 (active)
16,CCOCC(=O)Nc1nnc(Cc2ccc(OC)cc2)s1,-0.115
17,N#Cc1c(/N=C/c2cc3ccccc3s2)sc2c1CCC2,-0.0332
18,Cc1nc2ccccc2cc1C(=O)N/N=C/c1cccs1,-0.0999
19,N#C/C(=C(/O)C(Cl)c1ccccc1)c1nc2ccccc2s1 (stereo unspecified),-0.476
20,O=S1(=O)CC(NCc2ccccc2)C(Nc2ccccc2)C1 (stereo unspecified),2.43
21,O=C(CN1CCCCC1)Nc1ccc(S(=O)(=O)N2CCOCC2)cc1,-0.0871
22,Cc1cc(C(=O)NC(C)c2ccc3c(c2)OCO3)cs1 (stereo unspecified),0.0632

row,Compound,z-score
1,CCN(CC)S(=O)(=O)c1ccc(N2CCOCC2)c(NC(=O)C(=O)c2c(-c3ccccc3)cc3ccccn23)c1,-0.54
2,Cc1ccccc1N=Nc1ccc(O)c2ncccc12,4.67 (active)
3,O=C(CSc1nc2ccsc2c(=O)n1NC(=O)c1ccccc1)Nc1nccs1,-0.202
4,CCc1nnc(NC(=O)c2ccc(S(=O)(=O)N3CCCc4ccccc43)cc2)o1,0.372
5,C=CCn1c(SCC)nc2sc3c(c2c1=O)CCc1ccccc1-3,0.571
6,COC(=O)N/N=C1\CCCc2ccccc21,-0.137
7,O=C(CCCn1c(SCC(=O)NC2CCCCC2)nc2ccccc2c1=O)NCC1CCCO1 (stereo unspecified),-0.0674
8,Cc1ccc(Cn2c(=N)n(CC(O)COc3ccccc3)c3ccccc32)cc1 (stereo unspecified),2.98
9,Cc1cc(C)nc(N/N=C/c2ccccc2OCc2cccc(Br)c2)n1,-0.027
10,O=C(O)CCCCCN1C(=O)/C(=C/c2ccncc2)SC1=S,-0.0629
11,O=C1c2ccccc2C(Nc2ccc3c(c2)OCCO3)N1c1ccccn1 (stereo unspecified),0.814
12,CCN(CC)c1ccc(NC(=O)CN2CCN(S(=O)(=O)c3cc(Cl)ccc3OC)CC2)cc1,-0.269
13,Cc1cccc(OCCCSc2nc3ccccc3[nH]2)c1,0.357
14,O=C(O)C1(NS(=O)(=O)c2ccc(Cl)cc2)CCCCC1,-0.168
15,CCOc1ccc(C2=C(C=Nc3c(C)n(C)n(-c4ccccc4)c3=O)C(c3ccc(F)cc3)c3ccccc3O2)cc1 (stereo unspecified),1.53
16,O=C1C(C=NCc2ccccn2)=C(O)c2ccccc21,-0.00613
17,COC(=O)c1ccc(Cl)c(NC(=O)CN(c2ccc(OC)cc2)S(=O)(=O)c2ccccc2)c1,-0.285
18,Cc1ccsc1C(=O)OCC(=O)N1CC(=O)Nc2ccccc21,-0.081
19,CC(C)(C)c1csc(NC(=O)c2ccc3nccnc3c2)n1,5.29 (active)
20,COC(=O)Nc1ccc(S(=O)(=O)Nc2ccccc2F)cc1,0.00713
21,O=C(N/N=C\c1ccc(Cl)cc1Cl)c1sccc1-n1cccc1,-0.203
22,Nc1nc(C2CCCCC2)cs1,0.293

row,Compound,z-score
1,COc1ccc([N+](=O)[O-])cc1NC(=O)C1CCCO1 (stereo unspecified),-0.326
2,CCCCn1nnc(NC(=O)c2ccc(-c3cccc(Cl)c3)o2)n1,-0.581
3,Cc1nn(C)cc1C1Nc2ccccc2C(=O)N1O (stereo unspecified),-0.121
4,CCCCCCCCCn1c2c(c(=N)c3c1CCC3)CCC2,4.64 (active)
5,CC1=NN(c2ccc(C)cc2)C(=O)/C1=C\c1ccc(Br)s1,-0.327
6,Oc1ccc(N=Nc2c(O)ccc3ccccc23)cc1,-0.0552
7,CC(C)c1nc(N2CCCC2)c(C#N)c2c1CCCC2,0.908
8,CCc1ccc2oc(-c3cccc(N)c3)nc2c1,-0.135
9,CC(=O)c1cc2c(cc1NC(=O)CCC1CCCC1)OCO2,0.181
10,COc1ccc(OC)c(C(=O)COC(=O)C2CC3CCCC(C2)C3=O)c1 (stereo unspecified),1.3
11,CCOc1ccc(C(=O)NC(=S)Nc2ccc(NC(=O)c3ccco3)c(C)c2)cc1[N+](=O)[O-],-0.187
12,COc1cc2cc3c(N)c(C(=O)Nc4sc(C)c(C)c4C#N)sc3nc2cc1OC,0.0438
13,Cc1ccc(CCNC(=O)C2CCCN(S(=O)(=O)c3c(C)noc3/C=C/N(C)C)C2)cc1 (stereo unspecified),-0.519
14,NNc1nc2ccc(F)cc2s1,-0.467
15,Fc1cc(F)c2nc(Nc3nc4c(F)cccc4s3)sc2c1,9.18 (active)
16,COC(=O)c1ccc(Cl)c(NC(=O)CN2CCN(C)CC2)c1,4.17 (active)
17,C#CCn1c(=NC(=O)c2ccccc2[N+](=O)[O-])sc2cc(S(C)(=O)=O)ccc21,-0.119
18,COC1(c2ccccc2)NC(=S)NN=C1c1ccccc1 (stereo unspecified),0.721
19,Cc1ccc(CNC(=O)COC(=O)CSc2cc(C)c(Br)cc2C)cc1,0.22
20,Cc1nonc1OCC(C)(COc1nonc1C)NC(=O)c1ccccc1,-0.133
21,CCC(C)c1ccc(NC(=S)Nc2ccc(OC)c(OC)c2)cc1 (stereo unspecified),5.09 (active)
22,O=C(N/N=C/c1c[nH]c2ccccc12)c1cc(-c2cccc3ccccc23)n[nH]1,-0.463

row,Compound,z-score
1,CCc1nc(SCC(=O)Nc2c(C)nn(C)c2C)c2cnn(-c3ccccc3)c2n1,-0.873
2,CC(C)(C)c1ccc(-c2conc2N)cc1,2.09
3,CCCCn1c(N)c(-c2nc3ccccc3s2)c2c([N+](=O)[O-])nn(C)c(=O)c21,1.31
4,Cc1cc(Nc2cccc([N+](=O)[O-])c2)n2c(nc3ccccc32)c1C#N,0.0405
5,O=C1c2ccccc2-c2cccc(NS(=O)(=O)c3ccc(C(F)(F)F)cc3)c21,2.66
6,Cc1cccc(NC(=S)NCCc2c[nH]c3ccccc23)c1,0.201
7,CCCCOc1nc(N)nc(-c2ccccc2)n1,-0.634
8,Nn1c(Cc2cccc3ccccc23)nnc1SCCOc1ccc(Br)cc1,-0.185
9,CC1=CC(=O)OC1Cc1ccncc1 (stereo unspecified),14.2 (active)
10,COC(=O)C1=C(C)NC(=O)NC1c1ccccc1 (stereo unspecified),-0.341
11,COc1ccc2nc(NC(=S)N(C)C)sc2c1,14.8 (active)
12,NC(=O)c1ccc(C(F)(F)F)n(Cc2ccc(Cl)cc2)c1=O,-0.45
13,Cc1ccc(C(=O)Nc2nnc(-c3ccco3)o2)cc1,0.435
14,CCCCn1c(C(C)O)nc2ccccc21 (stereo unspecified),-0.321
15,CCCNC(=O)Cn1cnc2sc(C(=O)N3CCN(c4ccc(F)cc4)CC3)c(C)c2c1=O,-0.159
16,O=C(CCC(=O)OCC(=O)c1cccc([N+](=O)[O-])c1)Nc1cccc(Cl)c1Cl,-0.0921
17,Cc1cccc(C)c1Oc1nc(-c2ccccc2)ncc1S(=O)(=O)c1ccccc1,-0.0101
18,CCCCOc1ccc(C(=O)N2CC(C)OC(C)C2)cc1 (stereo unspecified),-0.154
19,COc1ccc(/C=C/C(=O)NC(=S)Nc2cc3oc4ccccc4c3cc2OC)cc1,0.0202
20,O=C1NC(=S)S/C1=C\c1ccc(SCc2ccccc2)o1,6.47 (active)
21,COc1ccc(-c2cc(C(F)(F)F)c(C#N)c(SCC(=O)Nc3nc(C)co3)n2)cc1,-0.185
22,O=C(NC(=S)Nc1ccc(NC(=O)c2ccco2)cc1)c1ccccc1,-0.416

row,Compound,z-score
1,Cc1ccc(C(=O)N/N=C(/CC(=O)c2cccs2)C(F)(F)F)cc1,7.05 (active)
2,COc1ccc(C(=O)CSc2ccc(-c3ccco3)nn2)cc1,0.654
3,C=CCNC(=S)Nc1sc2c(c1C(=O)OCC)CC(C)(CC)OC2 (stereo unspecified),2.22
4,CN1CCN(c2ccccc2NC(=O)c2ccc(-c3cccc([N+](=O)[O-])c3)o2)CC1,-0.00188
5,O=C(Nc1nc2ccc(Cl)cc2s1)c1ccc(Br)o1,6.8 (active)
6,COc1ccc(C(=O)CSc2nnc(-c3ccc(C)cc3)o2)cc1,2.18
7,COc1ccc(CCNC(=O)COC(=O)c2ccc(Br)o2)cc1OC,0.125
8,Cc1ccc(NC(=O)c2ccc(COc3ccc4c(c3)CCC4)cc2)c(C)c1,3.36 (active)
9,Cc1cc(C)c2cc(C)c3nnc(SCC(=O)NCc4ccc5c(c4)OCO5)n3c2c1,-0.513
10,CCOC(=O)c1cc(NC(=O)COc2ccc([N+](=O)[O-])cc2)cc(C(=O)OCC)c1,-0.0752
11,CC1(C)CC(c2nc(-c3ccc(Br)cc3)cs2)CCS1 (stereo unspecified),2.26
12,O=c1c2cccnc2[nH]c(=S)n1CCCN1CCN(c2ccc(F)cc2)CC1,0.723
13,O=C(Nc1ccccc1C(=O)NCc1ccccc1)c1ccccc1,-0.543
14,CCCCn1c(SCC(=O)/C(C#N)=C(\C)N)nc2ccccc2c1=O,5.63 (active)
15,CC1=NN(C(=O)COc2ccc(C)c(C)c2)C(O)(c2ccc(Cl)cc2)C1 (stereo unspecified),-0.32
16,Cc1cccc(NC(=O)C2CCCN2S(=O)(=O)c2cccc3cccnc23)c1 (stereo unspecified),0.22
17,CSc1ncc(Cl)c(C(=O)Nc2nnc(SC)s2)n1,-0.194
18,Cc1ccc(C)c(-n2c(SCC(N)=O)nnc2-c2ccccn2)c1,-0.142
